# Most compounds without a hit are left out; they make up all but 1.1% or so of the library.
# CIT2 TOR yeast: modulators of TOR pathway CIT2-GFP in S. cerevisiae | S. cerevisiae CIT2-GFP strain, flow cytometry, 3 h; 100 means same as DMSO wells | GFP response vs DMSO, % at 10 µM | 320,000 compounds, 0.065% hits | AID 2029;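 active = GFP response relative to DMSO above a set limit, near the screen mean plus 3 SD, cut at about 150% in these data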;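 note: ratio of well median GFP fluorescence to mean of DMSO wells on the plate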
# AGP1-GFP MLPCN: yeast TOR pathway AGP1-GFP modulation; 320,000 compounds, 0.02% hits; AID 2066; S. cerevisiae AGP1-GFP multiplex flow cytometry, 3 h; GFP as percent of DMSO wells; GFP response vs DMSO, % at 10 µM;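 active = GFP response relative to DMSO above a set limit, near screen average plus 3 SD, cut at about 150% in these data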;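 note: median GFP channel fluorescence of the gated AGP1 strain per well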
# LAP4-GFP MLPCN: alters LAP4-GFP fluorescence in TOR pathway yeast screen | S. cerevisiae LAP4-GFP multiplex, flow cytometry GFP, 3 h; median GFP as percent of DMSO wells | GFP response vs DMSO, % at 10 µM | 320,000 compounds, 0.34% hits | AID 2023;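 active = GFP response vs DMSO above a set limit, about the screen mean plus 3 SD, cut at about 150% in these data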
# RPL19A TOR yeast: yeast TOR pathway RPL19A-GFP modulation; S. cerevisiae RPL19A-GFP strain, flow cytometry, 3 h; active compounds read low; percent response vs DMSO, % at 10 µM; 330,000 compounds, 0.3% hits;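 active = percent response vs DMSO below 50%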;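 note: median channel GFP fluorescence of the barcoded RPL19A-GFP strain; ratio of sample median GFP to plate DMSO average so 100% = DMSO; lower means less RPL19A-GFP as with rapamycin TOR inhibition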
# VLA-4 inh: inhibition in a human VLA-4 binding assay | P13612 | inhibition, % (about 7 µM as worked out from the volumes in the protocol) | AID 2557 | VLA-4 expressing cells, ligand binding flow cytometry | 330,000 compounds, 0.2% hits; in the data active = inhibition above about 50%
# Target sequence (P13612 whole entry, looked up): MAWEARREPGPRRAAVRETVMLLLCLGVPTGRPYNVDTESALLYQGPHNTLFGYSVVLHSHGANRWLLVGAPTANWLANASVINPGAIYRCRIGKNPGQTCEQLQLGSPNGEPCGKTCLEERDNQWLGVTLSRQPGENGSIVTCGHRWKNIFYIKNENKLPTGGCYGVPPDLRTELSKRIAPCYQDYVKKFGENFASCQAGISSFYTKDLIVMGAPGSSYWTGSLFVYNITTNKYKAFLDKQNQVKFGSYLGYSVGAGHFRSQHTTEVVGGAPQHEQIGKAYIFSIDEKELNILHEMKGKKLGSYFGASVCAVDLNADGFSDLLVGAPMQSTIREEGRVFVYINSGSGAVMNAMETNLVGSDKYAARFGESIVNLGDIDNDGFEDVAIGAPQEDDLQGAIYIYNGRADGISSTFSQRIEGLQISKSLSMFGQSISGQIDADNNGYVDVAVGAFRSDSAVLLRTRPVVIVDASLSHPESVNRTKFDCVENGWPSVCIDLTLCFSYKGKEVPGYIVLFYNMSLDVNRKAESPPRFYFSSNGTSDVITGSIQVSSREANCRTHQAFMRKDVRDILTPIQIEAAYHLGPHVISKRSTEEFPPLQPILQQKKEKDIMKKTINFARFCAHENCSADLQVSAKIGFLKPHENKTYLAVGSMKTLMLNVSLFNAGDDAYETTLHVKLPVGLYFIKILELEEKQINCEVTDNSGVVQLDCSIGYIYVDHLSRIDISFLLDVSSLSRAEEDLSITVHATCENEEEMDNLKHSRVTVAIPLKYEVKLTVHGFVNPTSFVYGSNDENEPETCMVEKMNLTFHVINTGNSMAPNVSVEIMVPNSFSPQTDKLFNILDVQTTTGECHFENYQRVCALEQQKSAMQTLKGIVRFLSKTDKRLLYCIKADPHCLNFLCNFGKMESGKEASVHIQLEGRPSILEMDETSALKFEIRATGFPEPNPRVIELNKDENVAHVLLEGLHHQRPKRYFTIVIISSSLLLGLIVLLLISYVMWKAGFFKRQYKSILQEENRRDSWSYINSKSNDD
# MEP2-GFP yeast: modulators of TOR pathway MEP2-GFP in S. cerevisiae. S. cerevisiae MEP2-GFP strain, flow cytometry GFP, 3 h; 100% = DMSO control level. GFP response vs DMSO, % at 10 µM. 330,000 compounds, 0.51% hits;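 active = GFP response versus DMSO above a set limit, roughly screen mean plus 3 SD, cut at about 180% in these data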;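 note: median GFP fluorescence of the barcode-gated MEP2-GFP cells per well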
# LAP4-GFP pick2: yeast LAP4-GFP modulation, second cherry pick; shares compounds with LAP4-GFP MLPCN; S. cerevisiae LAP4-GFP strain, flow cytometry GFP, 3 h; GFP response vs DMSO, % at 10 µM; 590 compounds, 20% hits;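 active = GFP signal as percent of the solvent control above about 150%, meaning raised reporter expression, limit read from the data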;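 note: ratio of well median GFP fluorescence to plate DMSO mean so 100% = DMSO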
# MEP2-GFP pick2: second confirmation of modulators of TOR reporter MEP2-GFP in yeast; GFP response vs DMSO, % at 10 µM; 590 compounds, 10% hits; S. cerevisiae MEP2-GFP strain, flow cytometry GFP, 3 h; shares compounds with LAP4-GFP MLPCN;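 active = GFP signal above 150% of the solvent control wells, that is a rise of more than half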;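 note: median channel GFP fluorescence of all gated yeast cells per well; ratio of median GFP to plate DMSO average so 100% = DMSO level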
# RPL19A-GFP pick2: second confirmation of modulators of TOR reporter RPL19A-GFP in yeast; 590 compounds, 3% hits; S. cerevisiae RPL19A-GFP strain, flow cytometry GFP, 3 h; active compounds read low; 100% means same as DMSO wells; shares compounds with LAP4-GFP MLPCN; GFP response vs DMSO, % at 10 µM;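 active = under 65% GFP response relative to DMSO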;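 note: median GFP channel fluorescence per well over the all cells gate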
# CIT2 GFP CP2: reconfirmed modulator of CIT2-GFP TOR reporter in yeast; shares compounds with LAP4-GFP MLPCN; S. cerevisiae CIT2-GFP strain, flow cytometry GFP, 3 h; DMSO control wells read 100%; GFP response vs DMSO, % at 10 µM; 590 compounds, 8% hits;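 active = GFP response vs DMSO above about 150%, limit read from the data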;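 note: median green fluorescence per well over all gated yeast cells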
# AGP1-GFP pick2: yeast AGP1-GFP TOR reporter modulation, second cherry pick; shares compounds with LAP4-GFP MLPCN; S. cerevisiae AGP1-GFP strain, flow cytometry GFP, 3 h; percent response vs DMSO, % at 10 µM; 590 tested, under 10 active; AID 2643;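 active = over 150 percent of DMSO response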;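 note: median GFP channel fluorescence over all cells without mother daughter split; sample median GFP divided by mean DMSO control so 100% equals DMSO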
# Yeast autofluor: yeast s288c autofluorescence artifact, counter-screen; fluorescence change (kMESF span) at 33 µM; S. cerevisiae s288c, 520 nm autofluorescence, flow cytometry, 3 h; active compounds read high; zero means same as solvent-only cells; shares compounds with LAP4-GFP MLPCN; 610 tested, under 10 active; AID 2757;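 active = fluorescence span over the dose series, or activity score, above about 33, limit read from the data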
# s288c autofl DR: counter-screen for autofluorescence of TOR hits in yeast s288c; S. cerevisiae s288c parental, compound autofluorescence, flow cytometry, 3 h; 110 tested, under 10 active; shares compounds with LAP4-GFP MLPCN; fluorescence change (span) at 33 µM;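 active = fluorescence change span, or the activity score built from it, above 25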
# TORC1 bypass gr: wildtype yeast growth loss with TORC1 bypass cells unaffected; S. cerevisiae BY4741 spot growth rating, 48-72 h; active compounds read low; 120 tested, under 10 active; growth rating (0-3) at 30 µM; shares compounds with LAP4-GFP MLPCN;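 active = growth rating at most 1 for wild type yeast while the TORC1 bypass strain still grows fully, rated 3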
# The depositor's hits bear a star; ? = inconclusive; . = not tested or not shown.
SMILES,CIT2 TOR yeast,AGP1-GFP MLPCN,LAP4-GFP MLPCN,RPL19A TOR yeast,VLA-4 inh,MEP2-GFP yeast,LAP4-GFP pick2,MEP2-GFP pick2,RPL19A-GFP pick2,CIT2 GFP CP2,AGP1-GFP pick2,Yeast autofluor,others
COc1ccc(OC)c(NC(=O)COC(=O)CCCN=C2NS(=O)(=O)c3ccccc32)c1,84,106,163*,86,0,110,100,102,100,98,101,.,
C=CCNC(=O)COC(=O)C1CCN(S(=O)(=O)c2ccc3c(c2)OCCO3)CC1,98,98,99,100,-6,98,.,.,.,.,.,.,
Cc1ccc(-c2nc(CS(=O)(=O)CC(=O)NCCN3CCCC3)c(C)o2)cc1,93,97,104,95,3,93,.,.,.,.,.,.,
Cc1cc(=O)oc2cc(Oc3ccc([N+](=O)[O-])cc3C(F)(F)F)ccc12,94,96,99,96,12,102,105,105,98,99,103,0.11,
CCOC(=O)N1CCN(C(=O)c2ccc(S(=O)(=O)Nc3ccccc3)cc2)CC1,172*,88,102,96,13,111,108,105,101,102,99,.,
CCN(CC1CCCO1)C(=O)c1cc(COc2ccccc2SC)on1 (stereo not drawn),?,?,?,?,-6,?,.,.,.,.,.,.,
COc1ccc(C(N)=O)c(OCC(=O)Nc2cc(C)on2)c1,105,106,98,102,-7,101,.,.,.,.,.,.,
COc1ccccc1N1C(=O)c2cccc3c(C(=O)O)ccc(c23)C1=O,90,94,92,90,-5,94,.,.,.,.,.,0.2,
COc1ccc(S(=O)(=O)N2CCN(C3CCCC(C)C3)CC2)cc1 (stereo not drawn),105,103,96,100,-10,98,.,.,.,.,.,.,
Cc1cccc(NC(=O)c2cccc(S(=O)(=O)N(C)c3ccccc3)c2)n1,90,97,104,97,4,101,.,.,.,.,.,.,
Cc1cccc(N2CC(C(=O)Nc3cccc(S(=O)(=O)N4CCCCC4)c3)CC2=O)c1C (stereo not drawn),95,97,92,101,0,100,.,.,.,.,.,.,
CCCC(=O)Nc1c(C(=O)OCC)[nH]c2ccccc12,99,98,91,97,-15,89,.,.,.,.,.,.,
Cc1ccc(C)c(OCCC(=O)N2CCN(S(=O)(=O)c3cc(C)ccc3C)CC2)c1,102,98,111,98,-2,97,.,.,.,.,.,.,
Brc1ccc(-c2ccc(C3Nc4cccc5cccc(c45)N3)o2)cc1,72,94,155*,93,-19,90,127,106,91,87,92,.,
O=C(OCC(=O)N1CCN(C(=O)c2ccco2)CC1)c1cc(-c2ccc(F)cc2)nc2ccccc12,105,129,187*,72,8,104,148,201*,72,133,120,-0.1,s288c autofl DR=0.29;TORC1 bypass gr=3
O=C(OCC(=O)N1CCN(C(=O)c2ccco2)CC1)c1cc(-c2ccccc2)nc2ccccc12,120,137,163*,70,13,203*,144,215*,77,129,128,0.1,
COc1ccccc1N(CC(=O)Nc1cccnc1)S(=O)(=O)c1ccccc1,99,100,104,100,13,105,.,.,.,.,.,.,
COCCNc1nc(C)cc(-c2cc(C(=O)NCc3ccccc3)on2)n1,118,120,230*,70,24,356*,101,102,99,101,98,.,
Oc1ccc(N=Nc2ccccc2)o1,112,96,165*,112,18,97,.,.,.,.,.,0.41,
Cc1ccc(N2C(=O)CC(Sc3ncn[nH]3)C2=O)cc1C (stereo not drawn),91,95,151*,98,14,90,.,.,.,.,.,-0.1,
O=C(c1ccc(Cl)cc1)N1CCN(c2ccc(F)cc2)CC1,86,107,113,93,2,99,.,.,.,.,.,.,
CCOc1ccc(Br)cc1S(=O)(=O)NC1=NCCCCC1,99,103,108,93,15,99,.,.,.,.,.,.,
COC(=O)/C(=C/c1c[nH]c2ccccc12)[N+](=O)[O-],86,89,178*,85,16,87,.,.,.,.,.,0.1,
O=C(/C=C/c1ccccc1)NNC(=O)c1cccc(Cl)c1,96,100,107,101,0,99,.,.,.,.,.,.,
CC(C)(C)c1ccc(Oc2ccc(NC(=O)C3CC=CCC3C(=O)O)cc2)cc1 (stereo not drawn),87,95,94,93,-13,98,.,.,.,.,.,.,
SMILES,CIT2 TOR yeast,AGP1-GFP MLPCN,LAP4-GFP MLPCN,RPL19A TOR yeast,VLA-4 inh,MEP2-GFP yeast,LAP4-GFP pick2,MEP2-GFP pick2,RPL19A-GFP pick2,CIT2 GFP CP2,AGP1-GFP pick2,Yeast autofluor,others
Cc1ccc(/C=C/C(=O)c2ccccc(=O)c2O)c(C)c1,103,20,106,64,-5,181*,.,.,.,.,.,0.91,
Cc1cc(Nc2cc(Nc3ccccc3)nc(NCc3ccccc3)n2)n[nH]1,.,.,.,.,.,.,.,.,.,.,.,.,TORC1 bypass gr=3
Cc1cc(-c2csc(NC(=O)c3ccc(=O)[nH]c3)n2)c(C)n1Cc1ccco1,90,106,152*,91,3,87,99,110,101,96,103,.,
CCOc1ccc(N2C(=O)C(Cl)=C(Nc3ccccc3O)C2=O)cc1,89,93,103,93,-92,97,.,.,.,.,.,0.2,
COc1ccc(NC2=C(Cl)C(=O)N(c3ccccc3)C2=O)c(OC)c1,97,94,88,96,-4,103,.,.,.,.,.,.,
COc1ccc(/C=C/C(=O)N2CCN(S(=O)(=O)c3ccccc3Br)CC2)cc1OC,97,100,99,98,-2,100,.,.,.,.,.,.,
O=C(CCCN=C1NS(=O)(=O)c2ccccc21)OCC(=O)c1ccccc1Cl,96,94,94,89,8,91,.,.,.,.,.,.,
